Laboratory results reported in PubChem BioAssay (NCI).
The panel holds about 83,000 compounds, 20% with a hit somewhere; the sample as a whole holds those more often.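 Note: values are percent growth. 100 is the growth of untreated cells, values between 100 and 0 indicate rising inhibition; between -100 and 0 indicates cell death.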 Calls of active or inactive are those of the source. How the source made its calls: active means growth percent below 10; inactive means the rest.

Experiments:
Experiment in all cases: NCI-60 one-dose screen, 48 h (100 = growth as untreated, 0 = no growth, -100 = all killed)
Settings in all cases: 10 µM unless noted
[1] = tested on: NCI-H23 lung
[2] = tested on: NCI-H226 lung
[3] = tested on: NCI-H322M lung
[4] = tested on: HOP-62 NSCLC
[5] = tested on: NCI-H460 lung
[6] = tested on: NCI-H522 lung
[7] = tested on: 786-0 renal
[8] = tested on: COLO 205 colon
[9] = tested on: DU-145 prostate
[10] = tested on: K-562 leukemia
[11] = tested on: MALME-3M melanoma
[12] = tested on: MDA-MB-231 breast
[13] = tested on: RXF 393 renal
[14] = tested on: SF-268 CNS
[15] = tested on: SF-295 CNS
[16] = tested on: SF-539 CNS
[17] = tested on: UACC-257 melanoma
[18] = tested on: M14 melanoma
[19] = tested on: A549/ATCC NSCLC
[20] = tested on: HOP-92 NSCLC

Measured: growth

O=[N+]([O-])CC(O)c1ccccc1 (stereo not given)
inactive: [1] 93.1% | [2] 97.9% | [3] 118% | [4] 100% | [5] 101% | [6] 97.3% | [7] 80.3% | [8] 113% | [9] 109% | [10] 99.4% | [11] 122% | [12] 87.6% | [13] 112% | [14] 100% | [15] 113% | [16] 103% | [17] 88.7% | [18] 97.6%

COc1cc2c(c(OC)c1OC)-c1ccc(NCc3ccccc3)c(=O)cc1[C@@H](NC(C)=O)CC2
inactive: [1] 25.9% | [3] 50.1% | [4] 26.9% | [19] 14.5% | [7] 21.9% | [11] 40.3% | [13] 51.8% | [14] 25.3% | [17] 63.4% | [18] 13.6%
active: [2] -12.4% | [5] 4.14% | [6] -10.3% | [8] -82.4% | [9] 1.24% | [10] 2.48% | [12] -3.82% | [15] -36.2% | [16] 0.134%

CC12CCC(O)CC1=CCC1C2CCC2(C)C3=NN=CC3CC12 (stereo not given)
inactive: [1] 101% | [2] 105% | [3] 118% | [4] 101% | [5] 125% | [6] 105% | [19] 104% | [7] 112% | [8] 112% | [9] 122% | [10] 61.1% | [11] 98% | [12] 103% | [13] 102% | [14] 105% | [16] 106% | [17] 103% | [18] 99.7%

COc1ccc(C(OCC2OC(n3ccc(NC(=O)c4ccccc4)nc3=O)C(O)C2O)(c2ccccc2)c2ccccc2)cc1 (stereo not given)
inactive: [1] 54.8% | [2] 29.9% | [3] 109% | [4] 85.3% | [5] 15.5% | [6] 67.9% | [19] 28.1% | [7] 52.5% | [8] 39.5% | [9] 52.4% | [10] 32.7% | [12] 58.2% | [13] 31% | [14] 54.2% | [15] 41.7% | [16] 42.9% | [17] 64.3% | [18] 40.2%

CCC1CCCCN1C(=S)N/N=C(\C)c1ccccn1 (stereo not given)
active: [2] 7.86% | [3] 8.13% | [5] -38.7% | [6] -18.6% | [19] 2.7% | [8] -37.5% | [11] -13.2% | [13] 0.202% | [14] 1.82% | [17] 0% | [18] 0.97%
inactive: [1] 20.8% | [4] 10.2% | [7] 11.3% | [9] 20.3% | [10] 12.3% | [12] 21.5% | [15] 13%

CC/C(=C(/CC)c1ccc(O)cc1)c1ccc(O)cc1
inactive: [1] 75.8% | [2] 82.7% | [4] 70.8% | [5] 85.6% | [20] 58.1% | [6] 61% | [7] 80% | [8] 97.6% | [9] 84.1% | [10] 27.5% | [11] 54.5% | [12] 58.7% | [13] 65.1% | [14] 63.9% | [15] 43.9% | [16] 68.3% | [17] 68.9% | [18] 43.9%

COc1cc(/C=C2\SC(=S)N(/C=C/c3nc4ccccc4[nH]c3=O)C2=O)cc(OC)c1OC
inactive: [1] 69.7% | [2] 76.6% | [4] 65.8% | [5] 92.1% | [20] 53.3% | [6] 60.3% | [19] 67.5% | [7] 76.6% | [8] 101% | [9] 97.7% | [10] 88.1% | [12] 80.1% | [13] 77.7% | [14] 77.5% | [15] 88.4% | [16] 95.2% | [17] 79.2% | [18] 75.4%

Oc1ccc(Br)cc1Sc1cc(Br)ccc1O
inactive: [2] 98.2% | [3] 92% | [4] 84.7% | [20] 22.1% | [19] 50.6% | [7] 100% | [8] 113% | [9] 76.4% | [10] 49.2% | [11] 40.9% | [12] 56.7% | [13] 76.8% | [14] 55.3% | [15] 98.9% | [16] 45.3% | [17] 52.1% | [18] 39.9%
active: [1] 9.64%
